Results published in publication PMC7862700, “An all-to-all approach to the identification of sequence-specific readers for epigenetic DNA modifications on cytosine”.

Tests used:
Experiment in all cases: DAPPL (digital affinity profiling via proximity ligation, sequencing); 10 mM Tris-HCl pH 7.5, 50 mM NaCl, 1 mM DTT, 4% glycerol, room temperature, 30 min; GST-TFs on glutathione beads, 16-mer random dsDNA library, 0.1% formaldehyde crosslink after washing; high values mean tight binding
FLI1 = biological target: T1, FLI1 (Homo sapiens, UniProt Q01543 1-452); details: protein: recombinant; tags: N-terminal GST; dsDNA, one strand shown
T1 sequence: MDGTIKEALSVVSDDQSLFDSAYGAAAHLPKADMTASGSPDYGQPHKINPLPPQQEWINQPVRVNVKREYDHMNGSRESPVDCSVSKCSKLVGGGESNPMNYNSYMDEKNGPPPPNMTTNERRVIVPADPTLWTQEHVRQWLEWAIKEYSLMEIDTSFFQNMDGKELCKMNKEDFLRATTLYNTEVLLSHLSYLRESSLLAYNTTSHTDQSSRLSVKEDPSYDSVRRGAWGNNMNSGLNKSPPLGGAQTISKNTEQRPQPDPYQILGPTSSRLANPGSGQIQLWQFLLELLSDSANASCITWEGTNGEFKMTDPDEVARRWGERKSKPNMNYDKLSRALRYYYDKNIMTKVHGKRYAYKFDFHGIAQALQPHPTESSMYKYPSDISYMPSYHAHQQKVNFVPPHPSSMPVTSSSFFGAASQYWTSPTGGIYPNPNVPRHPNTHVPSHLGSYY
In short: (§1)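 Human transcription factors were made in yeast as GST fusions, captured on glutathione beads and barcoded with DNA. With a tag-only sample included, the pool was incubated with 200 nmole of a random double-stranded 16-mer DNA library in Tris/NaCl/DTT/glycerol buffer at room temperature for 30 min, then crosslinked with 0.1% formaldehyde after washing, ligated by proximity, amplified and sequenced. For binding signal, each hexamer's read frequency for a factor is divided by its frequency for the tag-only sample.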

ELK1 = biological target: T2, ELK1 (Homo sapiens, UniProt P19419 1-428); details: protein: recombinant; tags: N-terminal GST; dsDNA, one strand shown
T2 sequence: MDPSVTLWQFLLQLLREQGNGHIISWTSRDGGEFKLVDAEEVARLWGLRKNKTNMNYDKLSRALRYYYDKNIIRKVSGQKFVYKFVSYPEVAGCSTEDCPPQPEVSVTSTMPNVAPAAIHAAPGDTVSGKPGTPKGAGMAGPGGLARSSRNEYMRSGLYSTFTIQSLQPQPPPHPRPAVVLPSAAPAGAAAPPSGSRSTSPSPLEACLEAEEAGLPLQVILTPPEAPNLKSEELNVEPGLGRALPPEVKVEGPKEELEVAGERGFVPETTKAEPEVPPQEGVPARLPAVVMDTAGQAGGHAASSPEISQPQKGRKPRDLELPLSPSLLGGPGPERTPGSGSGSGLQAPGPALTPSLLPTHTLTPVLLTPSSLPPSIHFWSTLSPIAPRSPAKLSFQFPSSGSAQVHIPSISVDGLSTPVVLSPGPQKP
In short: as §1

GABPA = biological target: T3, GABPA (Homo sapiens, UniProt Q06546 1-454); details: protein: recombinant; tags: N-terminal GST; dsDNA, one strand shown
T3 sequence: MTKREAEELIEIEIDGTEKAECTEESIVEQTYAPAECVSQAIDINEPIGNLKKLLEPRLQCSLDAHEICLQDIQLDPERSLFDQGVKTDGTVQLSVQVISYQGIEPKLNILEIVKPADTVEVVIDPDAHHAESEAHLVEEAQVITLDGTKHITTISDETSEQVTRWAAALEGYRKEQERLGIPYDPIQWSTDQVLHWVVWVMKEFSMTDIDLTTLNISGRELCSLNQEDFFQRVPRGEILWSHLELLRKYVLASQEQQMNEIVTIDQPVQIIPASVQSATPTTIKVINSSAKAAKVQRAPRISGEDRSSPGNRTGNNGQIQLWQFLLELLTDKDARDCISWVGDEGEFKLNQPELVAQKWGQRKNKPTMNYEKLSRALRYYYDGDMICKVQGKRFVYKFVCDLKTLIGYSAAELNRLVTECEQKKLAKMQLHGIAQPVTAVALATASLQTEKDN
In short: as §1

ERG = biological target: T4, ERG (Homo sapiens, UniProt P11308 1-479); details: protein: recombinant; tags: N-terminal GST; dsDNA, one strand shown
T4 sequence: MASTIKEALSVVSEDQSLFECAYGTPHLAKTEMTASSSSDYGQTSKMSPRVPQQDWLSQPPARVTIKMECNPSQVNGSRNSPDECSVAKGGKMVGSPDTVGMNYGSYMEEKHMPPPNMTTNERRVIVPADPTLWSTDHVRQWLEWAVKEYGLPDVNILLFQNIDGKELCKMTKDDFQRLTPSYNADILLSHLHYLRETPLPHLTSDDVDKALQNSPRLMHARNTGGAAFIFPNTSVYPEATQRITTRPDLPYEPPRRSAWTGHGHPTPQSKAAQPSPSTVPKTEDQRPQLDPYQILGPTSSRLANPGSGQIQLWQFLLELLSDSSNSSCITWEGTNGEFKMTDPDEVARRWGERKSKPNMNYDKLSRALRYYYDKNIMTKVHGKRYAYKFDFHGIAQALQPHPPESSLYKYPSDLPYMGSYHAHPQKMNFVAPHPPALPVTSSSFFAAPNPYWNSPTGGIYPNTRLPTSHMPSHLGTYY
In short: as §1

ELF1 = ELF1 (Homo sapiens, UniProt P32519 1-619); details: protein: recombinant; tags: N-terminal GST; dsDNA, one strand shown
In short: as §1

EHF = biological target: T5, EHF (Homo sapiens, UniProt Q9NZC4 1-300); details: protein: recombinant; tags: N-terminal GST; dsDNA, one strand shown
T5 sequence: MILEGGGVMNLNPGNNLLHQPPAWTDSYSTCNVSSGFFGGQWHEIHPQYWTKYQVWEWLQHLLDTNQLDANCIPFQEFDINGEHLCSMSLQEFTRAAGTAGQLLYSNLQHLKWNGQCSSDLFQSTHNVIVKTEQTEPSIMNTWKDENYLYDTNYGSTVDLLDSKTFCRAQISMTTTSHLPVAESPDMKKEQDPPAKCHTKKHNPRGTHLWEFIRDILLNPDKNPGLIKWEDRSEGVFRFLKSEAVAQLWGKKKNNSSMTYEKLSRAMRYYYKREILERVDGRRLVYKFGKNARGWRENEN
In short: as §1

SPIB = SPIB (Homo sapiens, UniProt Q01892 1-262); details: protein: recombinant; tags: N-terminal GST; dsDNA, one strand shown
In short: as §1

FEV = biological target: T6, FEV (Homo sapiens, UniProt Q99581 1-238); details: protein: recombinant; tags: N-terminal GST; dsDNA, one strand shown
T6 sequence: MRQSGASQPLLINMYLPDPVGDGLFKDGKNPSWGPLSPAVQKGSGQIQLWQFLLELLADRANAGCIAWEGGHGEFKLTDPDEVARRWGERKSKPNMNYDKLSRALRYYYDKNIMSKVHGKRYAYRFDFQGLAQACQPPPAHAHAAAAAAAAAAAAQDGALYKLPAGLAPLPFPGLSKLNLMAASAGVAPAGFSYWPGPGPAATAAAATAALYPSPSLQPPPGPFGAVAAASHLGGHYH
In short: as §1

ETV5 = ETV5 (Homo sapiens, UniProt P41161 1-510); details: protein: recombinant; tags: N-terminal GST; dsDNA, one strand shown
In short: as §1

HSF1 = HSF1 (Homo sapiens, UniProt Q00613 1-529); details: protein: recombinant; tags: N-terminal GST; chain copies: 3; dsDNA, one strand shown
In short: as §1

SPIC = biological target: T7, SPIC (Homo sapiens, UniProt Q8N5J4 1-248); details: protein: recombinant; tags: N-terminal GST; dsDNA, one strand shown
T7 sequence: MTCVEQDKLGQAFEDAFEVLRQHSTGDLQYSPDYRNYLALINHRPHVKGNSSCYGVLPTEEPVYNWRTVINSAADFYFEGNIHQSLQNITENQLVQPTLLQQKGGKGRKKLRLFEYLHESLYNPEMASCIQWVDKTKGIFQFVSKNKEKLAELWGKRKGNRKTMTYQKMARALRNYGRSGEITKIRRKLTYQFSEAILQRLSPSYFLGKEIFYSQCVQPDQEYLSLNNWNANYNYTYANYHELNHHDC
In short: as §1

ELF4 = ELF4 (Homo sapiens, UniProt Q99607 1-663); details: protein: recombinant; tags: N-terminal GST; dsDNA, one strand shown
In short: as §1

ELK4 = biological target: T8, ELK4 (Homo sapiens, UniProt P28324-2 1-405); details: protein: recombinant; tags: N-terminal GST; dsDNA, one strand shown
T8 sequence: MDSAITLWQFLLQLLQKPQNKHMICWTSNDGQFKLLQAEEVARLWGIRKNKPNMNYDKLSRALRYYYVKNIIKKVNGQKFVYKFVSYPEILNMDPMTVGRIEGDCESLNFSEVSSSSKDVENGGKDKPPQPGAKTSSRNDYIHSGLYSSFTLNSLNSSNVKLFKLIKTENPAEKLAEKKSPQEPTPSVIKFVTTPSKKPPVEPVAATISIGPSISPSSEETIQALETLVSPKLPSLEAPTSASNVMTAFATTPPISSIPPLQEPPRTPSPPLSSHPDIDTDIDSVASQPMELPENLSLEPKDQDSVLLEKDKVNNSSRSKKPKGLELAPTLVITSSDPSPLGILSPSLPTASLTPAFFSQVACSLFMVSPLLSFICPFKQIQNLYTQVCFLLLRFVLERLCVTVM
In short: as §1

ETV2 = biological target: T9, ETV2 (Homo sapiens, UniProt O00321 1-342); details: protein: recombinant; tags: N-terminal GST; dsDNA, one strand shown
T9 sequence: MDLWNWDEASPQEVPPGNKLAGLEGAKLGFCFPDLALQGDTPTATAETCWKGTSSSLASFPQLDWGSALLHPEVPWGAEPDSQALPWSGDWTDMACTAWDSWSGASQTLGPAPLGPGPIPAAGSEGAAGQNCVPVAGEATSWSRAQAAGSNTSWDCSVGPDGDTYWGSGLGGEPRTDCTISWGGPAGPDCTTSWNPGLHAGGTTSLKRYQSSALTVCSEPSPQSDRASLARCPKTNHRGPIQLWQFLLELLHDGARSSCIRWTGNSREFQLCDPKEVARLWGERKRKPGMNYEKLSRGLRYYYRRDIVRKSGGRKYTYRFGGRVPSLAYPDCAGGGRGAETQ
In short: as §1

ELF3 = biological target: T10, ELF3 (Homo sapiens, UniProt P78545 1-371); details: protein: recombinant; tags: N-terminal GST; dsDNA, one strand shown
T10 sequence: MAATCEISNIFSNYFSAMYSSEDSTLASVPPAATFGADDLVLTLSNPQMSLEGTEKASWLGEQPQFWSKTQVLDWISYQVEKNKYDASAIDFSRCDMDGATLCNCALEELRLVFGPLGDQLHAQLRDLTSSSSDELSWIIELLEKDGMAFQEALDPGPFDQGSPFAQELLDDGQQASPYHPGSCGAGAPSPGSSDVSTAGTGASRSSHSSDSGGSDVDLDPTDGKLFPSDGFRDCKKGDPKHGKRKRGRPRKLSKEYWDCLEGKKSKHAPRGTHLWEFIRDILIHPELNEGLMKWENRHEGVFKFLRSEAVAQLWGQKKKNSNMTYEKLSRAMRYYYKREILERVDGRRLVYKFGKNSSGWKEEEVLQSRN
In short: as §1

CRX = CRX (Homo sapiens, UniProt O43186 1-299); details: protein: recombinant; tags: N-terminal GST; dsDNA, one strand shown
In short: as §1

ETV1 = ETV1 (Homo sapiens, UniProt P50549 1-477); details: protein: recombinant; tags: N-terminal GST; dsDNA, one strand shown
In short: as §1

SPI1 = SPI1 (Homo sapiens, UniProt P17947 1-270); details: protein: recombinant; tags: N-terminal GST; dsDNA, one strand shown
In short: as §1

Sequence of CRX (O43186 whole entry): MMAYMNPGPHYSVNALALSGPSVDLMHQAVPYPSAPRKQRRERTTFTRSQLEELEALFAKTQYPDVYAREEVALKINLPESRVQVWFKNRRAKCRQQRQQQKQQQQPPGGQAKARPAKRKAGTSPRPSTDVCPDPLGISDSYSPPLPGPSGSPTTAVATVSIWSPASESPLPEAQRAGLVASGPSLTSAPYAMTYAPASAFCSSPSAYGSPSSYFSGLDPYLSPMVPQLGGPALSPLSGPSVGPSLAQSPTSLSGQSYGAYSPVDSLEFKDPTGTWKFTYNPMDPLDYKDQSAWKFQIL
Sequence of ETV1 (P50549 whole entry): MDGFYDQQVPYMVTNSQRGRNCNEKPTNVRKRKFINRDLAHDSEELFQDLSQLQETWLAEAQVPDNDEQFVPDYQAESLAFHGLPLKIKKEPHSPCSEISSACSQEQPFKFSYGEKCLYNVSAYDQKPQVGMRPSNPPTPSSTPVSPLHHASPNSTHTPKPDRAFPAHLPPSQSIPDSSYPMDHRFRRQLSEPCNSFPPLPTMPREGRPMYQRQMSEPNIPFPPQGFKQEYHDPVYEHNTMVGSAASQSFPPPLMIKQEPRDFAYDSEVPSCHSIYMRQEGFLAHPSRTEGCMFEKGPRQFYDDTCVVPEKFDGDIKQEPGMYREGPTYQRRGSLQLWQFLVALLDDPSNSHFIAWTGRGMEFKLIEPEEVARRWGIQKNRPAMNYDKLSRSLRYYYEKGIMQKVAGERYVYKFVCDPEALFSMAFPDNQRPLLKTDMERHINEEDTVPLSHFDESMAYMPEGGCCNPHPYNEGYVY
Sequence of ETV5 (P41161 whole entry): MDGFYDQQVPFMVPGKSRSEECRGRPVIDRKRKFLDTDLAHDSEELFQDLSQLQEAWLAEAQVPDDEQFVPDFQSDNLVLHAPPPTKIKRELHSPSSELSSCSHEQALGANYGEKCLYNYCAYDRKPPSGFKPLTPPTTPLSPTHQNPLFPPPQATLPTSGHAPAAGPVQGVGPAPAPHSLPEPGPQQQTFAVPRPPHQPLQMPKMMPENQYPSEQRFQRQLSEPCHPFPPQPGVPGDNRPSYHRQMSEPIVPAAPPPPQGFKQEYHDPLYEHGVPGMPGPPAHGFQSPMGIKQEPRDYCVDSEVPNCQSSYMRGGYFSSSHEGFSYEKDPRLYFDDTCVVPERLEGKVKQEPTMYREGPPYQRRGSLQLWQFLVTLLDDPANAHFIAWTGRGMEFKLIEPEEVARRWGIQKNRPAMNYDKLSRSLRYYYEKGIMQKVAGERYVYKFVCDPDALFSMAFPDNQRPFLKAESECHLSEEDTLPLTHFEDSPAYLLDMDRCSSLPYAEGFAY
Sequence of ELF4 (Q99607 whole entry): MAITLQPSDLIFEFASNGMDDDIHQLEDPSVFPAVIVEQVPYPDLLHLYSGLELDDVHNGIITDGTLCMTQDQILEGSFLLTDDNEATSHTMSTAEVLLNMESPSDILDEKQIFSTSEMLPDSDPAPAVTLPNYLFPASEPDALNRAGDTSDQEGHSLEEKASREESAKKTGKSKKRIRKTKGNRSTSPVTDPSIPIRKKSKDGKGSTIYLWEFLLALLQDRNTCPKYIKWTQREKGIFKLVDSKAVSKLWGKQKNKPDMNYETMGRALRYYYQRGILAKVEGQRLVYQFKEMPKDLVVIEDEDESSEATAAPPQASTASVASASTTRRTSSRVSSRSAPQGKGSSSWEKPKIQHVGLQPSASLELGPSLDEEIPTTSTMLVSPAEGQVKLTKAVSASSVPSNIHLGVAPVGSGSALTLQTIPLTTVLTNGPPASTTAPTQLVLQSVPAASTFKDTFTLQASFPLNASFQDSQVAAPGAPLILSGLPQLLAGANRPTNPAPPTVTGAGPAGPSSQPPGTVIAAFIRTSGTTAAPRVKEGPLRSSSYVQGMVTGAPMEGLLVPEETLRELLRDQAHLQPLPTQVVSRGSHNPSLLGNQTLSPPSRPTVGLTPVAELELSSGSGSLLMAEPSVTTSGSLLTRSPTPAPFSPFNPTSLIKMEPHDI
Sequence of ELF1 (P32519 whole entry): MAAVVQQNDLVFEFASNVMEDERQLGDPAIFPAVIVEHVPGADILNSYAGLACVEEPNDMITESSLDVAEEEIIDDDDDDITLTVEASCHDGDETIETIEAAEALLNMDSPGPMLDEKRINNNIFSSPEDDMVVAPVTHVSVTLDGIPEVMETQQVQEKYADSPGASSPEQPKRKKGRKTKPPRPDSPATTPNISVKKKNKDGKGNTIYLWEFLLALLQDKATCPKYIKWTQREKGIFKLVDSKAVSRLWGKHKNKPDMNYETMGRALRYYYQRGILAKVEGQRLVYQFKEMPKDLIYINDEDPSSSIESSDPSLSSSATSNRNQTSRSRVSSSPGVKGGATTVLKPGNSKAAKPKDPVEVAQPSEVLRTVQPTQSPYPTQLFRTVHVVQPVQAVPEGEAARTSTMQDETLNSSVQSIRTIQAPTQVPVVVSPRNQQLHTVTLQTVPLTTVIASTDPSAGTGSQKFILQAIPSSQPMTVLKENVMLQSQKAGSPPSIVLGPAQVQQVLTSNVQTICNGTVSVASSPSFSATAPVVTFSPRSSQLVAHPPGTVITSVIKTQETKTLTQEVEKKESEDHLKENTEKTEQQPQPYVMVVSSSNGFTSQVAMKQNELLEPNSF
Sequence of HSF1 (Q00613 whole entry): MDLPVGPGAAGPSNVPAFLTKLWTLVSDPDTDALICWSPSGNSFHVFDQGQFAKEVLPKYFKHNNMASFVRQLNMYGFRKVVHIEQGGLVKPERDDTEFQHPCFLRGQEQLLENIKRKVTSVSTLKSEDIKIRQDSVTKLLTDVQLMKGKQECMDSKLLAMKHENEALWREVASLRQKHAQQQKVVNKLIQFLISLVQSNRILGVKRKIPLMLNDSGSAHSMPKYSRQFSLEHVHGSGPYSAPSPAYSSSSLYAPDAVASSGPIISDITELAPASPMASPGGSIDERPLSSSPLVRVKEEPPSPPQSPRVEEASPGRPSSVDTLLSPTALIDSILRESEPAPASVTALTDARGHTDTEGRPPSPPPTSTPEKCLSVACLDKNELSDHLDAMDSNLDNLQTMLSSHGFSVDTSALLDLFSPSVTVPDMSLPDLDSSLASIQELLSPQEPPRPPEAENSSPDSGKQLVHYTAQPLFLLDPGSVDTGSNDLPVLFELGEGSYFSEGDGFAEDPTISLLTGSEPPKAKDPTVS
Sequence of SPIB (Q01892 whole entry): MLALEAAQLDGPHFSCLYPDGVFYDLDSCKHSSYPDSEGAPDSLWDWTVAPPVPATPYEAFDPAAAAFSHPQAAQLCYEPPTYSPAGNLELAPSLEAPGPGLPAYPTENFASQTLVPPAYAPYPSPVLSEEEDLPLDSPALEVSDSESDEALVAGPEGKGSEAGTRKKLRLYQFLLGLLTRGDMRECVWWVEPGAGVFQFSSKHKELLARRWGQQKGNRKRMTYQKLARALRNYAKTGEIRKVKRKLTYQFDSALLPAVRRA

Row | Sequence | binding signal (FLI1) | binding signal (ELK1) | binding signal (GABPA) | binding signal (ERG) | binding signal (ELF1) | binding signal (EHF) | binding signal (SPIB) | binding signal (FEV) | binding signal (ETV5) | binding signal (HSF1) | binding signal (SPIC) | binding signal (ELF4) | binding signal (ELK4) | binding signal (ETV2) | binding signal (ELF3) | binding signal (CRX) | binding signal (ETV1) | binding signal (SPI1)
1 | ACCCGA | 1.05 fold enrichment (6-mer frequency, TF over GST control) | 1.02 fold enrichment (6-mer frequency, TF over GST control) | 1.03 fold enrichment (6-mer frequency, TF over GST control) | 1.05 fold enrichment (6-mer frequency, TF over GST control) | 1.03 fold enrichment (6-mer frequency, TF over GST control) | 1.18 fold enrichment (6-mer frequency, TF over GST control) | 1.14 fold enrichment (6-mer frequency, TF over GST control) | 1.1 fold enrichment (6-mer frequency, TF over GST control) | 1.08 fold enrichment (6-mer frequency, TF over GST control) | 1.21 fold enrichment (6-mer frequency, TF over GST control) | 1.08 fold enrichment (6-mer frequency, TF over GST control) | 1.03 fold enrichment (6-mer frequency, TF over GST control) | 1.04 fold enrichment (6-mer frequency, TF over GST control) | 1.17 fold enrichment (6-mer frequency, TF over GST control) | 1.11 fold enrichment (6-mer frequency, TF over GST control) | 1.1 fold enrichment (6-mer frequency, TF over GST control) | 1.1 fold enrichment (6-mer frequency, TF over GST control) | –
2 | TTGAGG | 1.23 fold enrichment (6-mer frequency, TF over GST control) | 1.09 fold enrichment (6-mer frequency, TF over GST control) | 1.16 fold enrichment (6-mer frequency, TF over GST control) | 1.06 fold enrichment (6-mer frequency, TF over GST control) | 1.08 fold enrichment (6-mer frequency, TF over GST control) | 1.11 fold enrichment (6-mer frequency, TF over GST control) | – | 1.06 fold enrichment (6-mer frequency, TF over GST control) | 1.09 fold enrichment (6-mer frequency, TF over GST control) | 1.01 fold enrichment (6-mer frequency, TF over GST control) | 1.26 fold enrichment (6-mer frequency, TF over GST control) | 1.13 fold enrichment (6-mer frequency, TF over GST control) | 1.23 fold enrichment (6-mer frequency, TF over GST control) | 1.1 fold enrichment (6-mer frequency, TF over GST control) | 1.05 fold enrichment (6-mer frequency, TF over GST control) | 1.02 fold enrichment (6-mer frequency, TF over GST control) | 1.06 fold enrichment (6-mer frequency, TF over GST control) | 1.27 fold enrichment (6-mer frequency, TF over GST control)
